PubChem BioAssay
A number with no mark means an inactive call. Activity calls are given as the source filed them.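 The calls were made as follows, unless noted: active = mean inhibition over 43.08%, the solvent-only control mean plus 3 SD; inactive = the rest.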

Biological target: Nuclear receptor coactivator 3 (Homo sapiens) (UniProt Q9Y6Q9)
Assay: SRC3 coactivator transcriptional activity inhibitors, confirmation, cell-based, luminescence, quadruplicate (AID 588792);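 also: 0% = DMSO treated cells and 100% = gossypol at 36 µM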
Settings: HEK293 GAL4-SRC3 luciferase reporter, at 3.6 µM, stronger effect = higher value

Nuclear receptor coactivator 3 (Homo sapiens), sequence (Q9Y6Q9 whole entry, looked up): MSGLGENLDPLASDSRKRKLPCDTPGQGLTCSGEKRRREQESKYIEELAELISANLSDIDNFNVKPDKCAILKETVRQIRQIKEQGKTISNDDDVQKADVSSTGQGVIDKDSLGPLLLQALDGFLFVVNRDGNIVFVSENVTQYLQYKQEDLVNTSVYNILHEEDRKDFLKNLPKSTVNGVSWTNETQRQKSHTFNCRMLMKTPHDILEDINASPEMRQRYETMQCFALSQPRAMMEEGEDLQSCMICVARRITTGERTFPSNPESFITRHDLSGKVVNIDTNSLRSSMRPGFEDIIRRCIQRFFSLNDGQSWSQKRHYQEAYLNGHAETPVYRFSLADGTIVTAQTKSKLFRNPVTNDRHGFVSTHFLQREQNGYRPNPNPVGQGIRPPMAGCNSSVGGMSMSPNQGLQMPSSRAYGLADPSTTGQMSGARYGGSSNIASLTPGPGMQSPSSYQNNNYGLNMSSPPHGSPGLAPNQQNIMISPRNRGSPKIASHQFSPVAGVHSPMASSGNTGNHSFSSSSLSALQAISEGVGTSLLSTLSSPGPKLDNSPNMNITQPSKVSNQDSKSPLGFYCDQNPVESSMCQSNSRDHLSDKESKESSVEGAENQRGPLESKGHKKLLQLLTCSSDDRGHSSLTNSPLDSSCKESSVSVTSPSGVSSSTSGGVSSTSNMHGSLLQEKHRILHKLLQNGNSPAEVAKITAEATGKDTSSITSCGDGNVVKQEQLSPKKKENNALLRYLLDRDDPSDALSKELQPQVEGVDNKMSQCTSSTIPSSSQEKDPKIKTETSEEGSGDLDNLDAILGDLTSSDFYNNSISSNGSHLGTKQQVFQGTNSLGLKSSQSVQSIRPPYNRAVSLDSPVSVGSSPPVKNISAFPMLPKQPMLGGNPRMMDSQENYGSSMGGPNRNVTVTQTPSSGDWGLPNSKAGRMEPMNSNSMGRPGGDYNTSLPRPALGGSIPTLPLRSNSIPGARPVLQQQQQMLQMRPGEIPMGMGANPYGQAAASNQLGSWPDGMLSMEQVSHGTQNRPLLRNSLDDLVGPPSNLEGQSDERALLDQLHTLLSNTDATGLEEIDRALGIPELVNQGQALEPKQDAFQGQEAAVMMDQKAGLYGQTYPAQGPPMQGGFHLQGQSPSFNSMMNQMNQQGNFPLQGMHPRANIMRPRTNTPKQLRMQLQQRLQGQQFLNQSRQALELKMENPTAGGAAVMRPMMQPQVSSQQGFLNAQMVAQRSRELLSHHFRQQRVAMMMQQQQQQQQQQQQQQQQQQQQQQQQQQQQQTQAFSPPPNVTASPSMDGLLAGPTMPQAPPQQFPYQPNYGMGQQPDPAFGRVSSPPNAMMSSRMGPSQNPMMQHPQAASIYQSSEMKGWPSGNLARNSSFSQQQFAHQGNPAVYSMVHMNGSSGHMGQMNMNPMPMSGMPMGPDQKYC

| SMILES | inhibition |
| --- | --- |
| Cc1cccc(OCC(=O)NCC(=O)N/N=C/c2ccc(O)cc2O)c1 | 15.4% |
| CCCCC(=O)NC(=S)Nc1cccc(Cl)c1N1CCCCC1 | 1.21% |
| CC(C)c1ccc(NC(=O)C2CCCN(S(=O)(=O)c3cccnc3)C2)cc1 (stereo not given) | -12.3% |
| COC(=O)c1ccc(S(=O)(=O)NCc2ccc(S(N)(=O)=O)cc2)o1 | -5.84% |
| CCc1ccc(C(=O)COC(=O)c2cncc(Br)c2)cc1 | 10.2% |
| FC(F)(F)c1cccc(-c2nc3nc(Cl)c(Cl)nc3[nH]2)c1 | -12% |
| Cc1cccc(OCC(O)Cn2c(=N)n(CCN3CCCCC3)c3ccccc32)c1 (stereo not given) | 2.86% |
| O=C(NC(=S)NNC(=O)c1cc2ccccc2cc1O)c1ccco1 | 26.9% |
| Cc1ccc2c(c1)c(C)cc[n+]2Cc1ccccc1 | 10.7% |
| COC(=O)Cc1[nH]n(-c2nc3ccccc3s2)c(=O)c1C(C)=Nc1ccc(C)cc1 | 90.5% (active) |
| OCC(O)C(O)C(O)C(O)C1NCCS1 (stereo not given) | -6.42% |
| COc1ccc(S(=O)(=O)Nc2cc([N+](=O)[O-])ccc2OC)cc1 | -7.49% |
| Cc1ccc(C2(c3ccc(C)cc3)CC2C(=O)Nc2ccc([N+](=O)[O-])cc2O)cc1 (stereo not given) | 11.3% |
| Oc1cccc2ccc(Nc3ccccn3)nc12 | 3.4% |
| Brc1ccc(N=Nc2ccc3ccccc3n2)cc1 | 51.2% (active) |
| O=C(Nc1ccccc1Cc1ccccc1)c1ccccc1NS(=O)(=O)c1ccc(Cl)s1 | 4.01% |
| O=C(C1=C(O)C(=O)N(CCN2CCOCC2)C1c1cccc([N+](=O)[O-])c1)c1cccs1 (stereo not given) | -8.15% |
| CC1CCCCC1NC(=O)Cn1cnc2ccccc2c1=O (stereo not given) | 10.5% |
| C=C[C@@H]1c2c(F)cccc2N(S(=O)(=O)c2ccc(C)cc2)[C@H](c2ccc(OC(C)=O)cc2)C1(C#N)C#N | 10.4% |
| CCOC1=C2CN(S(=O)(=O)c3ccc(C)cc3)[C@H](c3ccc(CC)cc3)C[C@@H]2N(S(=O)(=O)c2ccc(C)cc2)[C@H](c2ccccc2)C1 | 10.9% |

| SMILES | inhibition |
| --- | --- |
| Cc1ccc(S(=O)(=O)NCc2ccc(C(=O)N3CCN(c4ccc([N+](=O)[O-])cc4)CC3)cc2)cc1 | 17% |
| NC(=S)N/N=C\c1c(OCc2ccccc2Cl)ccc2ccccc12 | 18.1% |
| CNC(=O)c1ccc(-c2sc3nc(N4CCOCC4)c4c(c3c2N)CC(C)(C)OC4)o1 | 3.63% |
| Cc1ccc(S(=O)(=O)N2C[C@H]3C(=O)C[C@@H](c4ccccc4)N(S(=O)(=O)c4ccc(C)cc4)[C@H]3C[C@H]2c2ccccc2F)cc1 | 6.96% |
| COc1ccc(CNC(=O)[C@H](Cc2ccccc2)NC(=O)C2CCN(C(=O)[C@H](C)N)CC2)cc1 | 12.2% |
| CN(C)CCCOc1ccc2c(c1)Sc1ccccc1CC2=O | -10.4% |
| CCCCc1c(O)nc(SCC(=O)NCC2CCCO2)[nH]c1=O (stereo not given) | -3.37% |
| COc1ccc(N/N=C(/N=Nc2nc(C)cc(=O)[nH]2)c2ccccc2)cc1 | 46.6% (active) |
| CCCCCn1c(=O)[nH]c2cc(C(=O)N3CCN(c4ccc(C(C)=O)cc4)CC3)ccc2c1=O | 0.25% |
| CO[C@@]12[C@@H]3N[C@@H]3CN1C1=C(C(=O)C(N)=C(C)C1=O)[C@@H]2COC(N)=O | 35.1% |
| CC(=O)Nc1ccc(C(=O)N/N=C/c2cc(Br)cc(Br)c2O)cc1 | 6.09% |
| Cc1cccn2c(CNCC3(c4ccccc4)CCCC3)c(C(=O)N3CCOCC3)nc12 | 7.17% |
| CCN(C(=O)COC(=O)c1ccccc1Cc1ccccc1)c1c(N)n(Cc2ccccc2)c(=O)[nH]c1=O | 6.67% |
| Cc1cc[n+](C(C)C(=O)c2ccc(-c3ccccc3)cc2)cc1 (stereo not given) | 8.52% |
| CCN(C(=O)COC(=O)/C(=C/c1ccccc1)n1nnnc1C)C1CCCCC1 | 26.9% |
| N#CCc1c[nH]c2ccc([N+](=O)[O-])cc12 | 24% |
| Cn1nc(C(C)(C)C)cc1C(=O)NCc1ccc(N2CCCC2=O)cc1 | 10.7% |
| CN1CCN(Cc2cc(COCc3ccccc3)c3cccnc3c2O)CC1 | 20.5% |
| CC(C)C(C)NC(=O)CSc1ccc(S(=O)(=O)N2CCOCC2)cn1 (stereo not given) | -6.95% |
| O=C(CN1C(=O)C(=O)N(C2CCCC2)C1=O)Nc1ccccc1OC(F)F | 10.1% |

Tested on: transactivating tegument protein VP16 (Human herpesvirus 1), Gal4-VP16 luciferase reporter
Assay: VP16 transactivation inhibitors, counter-screen for SRC3 inhibitor project, cell-based, luminescence, high throughput (AID 588794; in the data active = inhibition above about 30%)
Settings: mammalian cells, VP16-driven luciferase reporter luminescence; at 3.6 µM; stronger effect = higher value

| SMILES | inhibition |
| --- | --- |
| Cc1cccc(OCC(=O)NCC(=O)N/N=C/c2ccc(O)cc2O)c1 | 14% |
| CCCCC(=O)NC(=S)Nc1cccc(Cl)c1N1CCCCC1 | -6.23% |
| CC(C)c1ccc(NC(=O)C2CCCN(S(=O)(=O)c3cccnc3)C2)cc1 (stereo not given) | 4.41% |
| COC(=O)c1ccc(S(=O)(=O)NCc2ccc(S(N)(=O)=O)cc2)o1 | -6.55% |
| CCc1ccc(C(=O)COC(=O)c2cncc(Br)c2)cc1 | 7.77% |
| FC(F)(F)c1cccc(-c2nc3nc(Cl)c(Cl)nc3[nH]2)c1 | 31.5% (active) |
| Cc1cccc(OCC(O)Cn2c(=N)n(CCN3CCCCC3)c3ccccc32)c1 (stereo not given) | 20.6% |
| O=C(NC(=S)NNC(=O)c1cc2ccccc2cc1O)c1ccco1 | 61.6% (active) |
| Cc1ccc2c(c1)c(C)cc[n+]2Cc1ccccc1 | 4.92% |
| COC(=O)Cc1[nH]n(-c2nc3ccccc3s2)c(=O)c1C(C)=Nc1ccc(C)cc1 | 87.1% (active) |
| OCC(O)C(O)C(O)C(O)C1NCCS1 (stereo not given) | -4.51% |
| COc1ccc(S(=O)(=O)Nc2cc([N+](=O)[O-])ccc2OC)cc1 | 2.4% |
| Cc1ccc(C2(c3ccc(C)cc3)CC2C(=O)Nc2ccc([N+](=O)[O-])cc2O)cc1 (stereo not given) | 19.4% |
| Oc1cccc2ccc(Nc3ccccn3)nc12 | -8.03% |
| Brc1ccc(N=Nc2ccc3ccccc3n2)cc1 | 33.7% (active) |
| O=C(Nc1ccccc1Cc1ccccc1)c1ccccc1NS(=O)(=O)c1ccc(Cl)s1 | 24.9% |
| O=C(C1=C(O)C(=O)N(CCN2CCOCC2)C1c1cccc([N+](=O)[O-])c1)c1cccs1 (stereo not given) | -1.72% |
| CC1CCCCC1NC(=O)Cn1cnc2ccccc2c1=O (stereo not given) | -4.34% |
| C=C[C@@H]1c2c(F)cccc2N(S(=O)(=O)c2ccc(C)cc2)[C@H](c2ccc(OC(C)=O)cc2)C1(C#N)C#N | 3.61% |
| CCOC1=C2CN(S(=O)(=O)c3ccc(C)cc3)[C@H](c3ccc(CC)cc3)C[C@@H]2N(S(=O)(=O)c2ccc(C)cc2)[C@H](c2ccccc2)C1 | 35.4% (active) |

| SMILES | inhibition |
| --- | --- |
| Cc1ccc(S(=O)(=O)NCc2ccc(C(=O)N3CCN(c4ccc([N+](=O)[O-])cc4)CC3)cc2)cc1 | 36.9% (active) |
| NC(=S)N/N=C\c1c(OCc2ccccc2Cl)ccc2ccccc12 | 27.6% |
| CNC(=O)c1ccc(-c2sc3nc(N4CCOCC4)c4c(c3c2N)CC(C)(C)OC4)o1 | -22.1% |
| Cc1ccc(S(=O)(=O)N2C[C@H]3C(=O)C[C@@H](c4ccccc4)N(S(=O)(=O)c4ccc(C)cc4)[C@H]3C[C@H]2c2ccccc2F)cc1 | 2.52% |
| COc1ccc(CNC(=O)[C@H](Cc2ccccc2)NC(=O)C2CCN(C(=O)[C@H](C)N)CC2)cc1 | -2.01% |
| CN(C)CCCOc1ccc2c(c1)Sc1ccccc1CC2=O | -4.19% |
| CCCCc1c(O)nc(SCC(=O)NCC2CCCO2)[nH]c1=O (stereo not given) | 6.46% |
| COc1ccc(N/N=C(/N=Nc2nc(C)cc(=O)[nH]2)c2ccccc2)cc1 | 30.7% (active) |
| CCCCCn1c(=O)[nH]c2cc(C(=O)N3CCN(c4ccc(C(C)=O)cc4)CC3)ccc2c1=O | 21.7% |
| CO[C@@]12[C@@H]3N[C@@H]3CN1C1=C(C(=O)C(N)=C(C)C1=O)[C@@H]2COC(N)=O | 22% |
| CC(=O)Nc1ccc(C(=O)N/N=C/c2cc(Br)cc(Br)c2O)cc1 | 11.2% |
| Cc1cccn2c(CNCC3(c4ccccc4)CCCC3)c(C(=O)N3CCOCC3)nc12 | 6.26% |
| CCN(C(=O)COC(=O)c1ccccc1Cc1ccccc1)c1c(N)n(Cc2ccccc2)c(=O)[nH]c1=O | 13.9% |
| Cc1cc[n+](C(C)C(=O)c2ccc(-c3ccccc3)cc2)cc1 (stereo not given) | 32% (active) |
| CCN(C(=O)COC(=O)/C(=C/c1ccccc1)n1nnnc1C)C1CCCCC1 | 27% |
| N#CCc1c[nH]c2ccc([N+](=O)[O-])cc12 | 20% |
| Cn1nc(C(C)(C)C)cc1C(=O)NCc1ccc(N2CCCC2=O)cc1 | 38.8% (active) |
| CN1CCN(Cc2cc(COCc3ccccc3)c3cccnc3c2O)CC1 | 31% (active) |
| CC(C)C(C)NC(=O)CSc1ccc(S(=O)(=O)N2CCOCC2)cn1 (stereo not given) | 8.39% |
| O=C(CN1C(=O)C(=O)N(C2CCCC2)C1=O)Nc1ccccc1OC(F)F | -11.8% |
